Consider 103 compounds from PubChem BioAssay.

A number with no mark means an inactive call. How the calls were made is not given here.

In general, inhibition refers to the change of the read-out against control, counted positive when it falls.

The test has as its target Pantothenate synthetase (Mycobacterium tuberculosis (strain ATCC 25618 / H37Rv)) (UniProt P9WIL5). As to the kind of experiment: Coupled enzyme confirmation of inhibitors against recombinant Mtb PanC (AID 375).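 Further: 0% = full reaction with vehicle and 100% = no enzyme background.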 The settings on record: coupled enzyme assay; at 10 µM, stronger effect = higher value.

Sequence of Pantothenate synthetase (Mycobacterium tuberculosis (strain ATCC 25618 / H37Rv)) (P9WIL5 whole entry, looked up): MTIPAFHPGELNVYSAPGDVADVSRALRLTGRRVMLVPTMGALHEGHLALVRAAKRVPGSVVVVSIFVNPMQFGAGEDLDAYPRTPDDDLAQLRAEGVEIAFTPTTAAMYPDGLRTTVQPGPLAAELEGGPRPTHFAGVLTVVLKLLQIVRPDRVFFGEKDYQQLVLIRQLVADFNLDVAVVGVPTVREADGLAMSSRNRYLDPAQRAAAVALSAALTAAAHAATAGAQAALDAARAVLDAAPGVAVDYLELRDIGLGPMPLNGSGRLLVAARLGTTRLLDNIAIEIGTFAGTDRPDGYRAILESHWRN

With `CCOc1ccc(C2/C(=C(/O)c3ccc(OC)cc3)C(=O)C(=O)N2c2cc(C)on2)cc1OC` (stereo not drawn), the inhibition is 0%.

In the case of `CC(=O)Nc1ccc(Cl)cc1C(=O)O`, the inhibition was 2%.

Turning to `Cc1ccc(S(=O)(=O)N(CC(=O)NCc2ccco2)Cc2ccccc2F)cc1`, the inhibition is 0%.

On to `FC(F)(F)c1nnc2ccc(NCn3nnc4ccccc43)nn12`, for which the inhibition was 3%.

On to `CCOC(=O)N1CCN(Cc2ccccc2F)CC1`, for which the inhibition was 19%.

Regarding `O=C(c1ccccc1-c1nc(-c2ccccc2)no1)N1CCCC1`, the inhibition was 0%.

Regarding `O=C(CN1CCN(c2ncccn2)CC1)Nc1ccccc1-n1cccc1`, the inhibition is 0%.

For `CCc1cc(=O)oc2cc(OC(C)=O)cc(OC(C)=O)c12`, the inhibition was 0%.

For the compound `CCOc1ccccc1C(=O)Nn1c(C2CCC2)nc2ccccc2c1=O`, the inhibition is 0%.

In the case of `O=C(c1ccco1)N1CCN(C(=O)C2CCN(S(=O)(=O)c3cccc4nsnc34)CC2)CC1`, the inhibition is 10%.

Consider `COCCNC(=O)C(c1ccc(O)cc1)N(Cc1ccco1)C(=O)CCC(=O)Nc1nccs1` (stereo not drawn), for which the inhibition was 1%.

Take `Oc1ccccc1C1=Nc2nc3ccccc3n2C(c2ccccc2)C1` (stereo not drawn): the inhibition is 0%.

For `Cc1nnc(NCc2n[nH]c(=O)c3ccccc23)c2ccccc12`, the inhibition was 13%.

On to `N=c1c(C(=O)NCc2ccc3c(c2)OCO3)cc2c(=O)n3ccccc3nc2n1Cc1cccnc1`, for which the inhibition is 2%.

With `Cn1c(=O)c2c(nc(SCCOc3ccc4ccc(=O)oc4c3)n2C)n(C)c1=O`, the inhibition is 0%.

For `CC(C)c1nc(NCC2CCCO2)c(C#N)c2c1COC(C)(C)C2` (stereo not drawn), the inhibition was 3%.

Turning to `c1ccc(CSc2nnc(-c3cccs3)n2Cc2ccco2)cc1`, the inhibition was 0%.

For the compound `CCC(C)(C(=O)NC1CCCC1)N(Cc1cccs1)C(C)=O` (stereo not drawn), the inhibition was 2%.

For `COc1ccc2c(c1OC)C(=O)OC2CC(=O)c1ccc(O)cc1` (stereo not drawn), the inhibition was 0%.

On to `CC1CCCC(C)N1CCNC(=O)C1CCN(S(=O)(=O)N2CCCCC2)CC1` (stereo not drawn), for which the inhibition is 3%.

As to `CSc1nnc(-c2nnc(SC)n2-c2ccccc2)n1-c1ccccc1`, the inhibition was 0%.

For `O=C1c2ccccc2C(Nc2ccc(-c3nc4ccccc4[nH]3)cc2)N1Cc1ccco1` (stereo not drawn), the inhibition is 5%.

Regarding `COCCNC(=O)c1c(N)n(CCC2=CCCCC2)c2nc3ccccc3nc12`, the inhibition was 0%.

On to `CC(C)NCC(O)COc1ccc(CCOCC2CC2)cc1` (stereo not drawn), for which the inhibition is 0%.

Turning to `COc1cc(C2Nc3cccc4cccc(c34)N2)cc(OC)c1O`, the inhibition is 0%.

Consider `CC(C)CNS(=O)(=O)c1ccc(OCC(=O)Nc2ccc3c(c2)OCO3)c(Cl)c1`, for which the inhibition is 6%.

For the compound `O=S(=O)(c1cc(Cl)ccc1Br)N1CCOCC1`, the inhibition is 0%.

With `Cc1cccc(C2c3c(n(C)c(=O)n(C)c3=O)N=C3c4ccccc4C(=O)C32)c1` (stereo not drawn), the inhibition was 7%.

Consider `COc1cccc(NC(=O)c2nnn(Cc3ccc(Br)cc3F)c2N)c1`, for which the inhibition was 7%.

Turning to `CC(=O)OCC(=O)[C@@]1(O)CC[C@H]2[C@@H]3CCC4=CC(=O)C=C[C@]4(C)[C@H]3[C@@H](O)C[C@@]21C`, the inhibition is 0%.

For `CSCCC(NC(=O)c1occc1C)C(=O)O` (stereo not drawn), the inhibition was 0%.

`COc1cc2nc(C3CCC3)n(NC(=O)C3CCCC(OC)C3)c(=O)c2cc1OC` (stereo not drawn): the inhibition is 2%.

As to `O=S(=O)(c1ccccc1)N1CCN(S(=O)(=O)c2ccccc2)C1`, the inhibition is 0%.

As for `Cc1csc(NC(=O)c2sc3nc(-c4cccs4)ccc3c2N)n1`, the inhibition was 5%.

On to `Nc1nc(NCc2ccco2)nn1-c1ccccc1`, for which the inhibition was 0%.

In the case of `COc1ccccc1NC(=O)C(O)C(O)C(=O)Nc1ccccc1OC` (stereo not drawn), the inhibition is 3%.

On to `NC(CO)C(=O)NNCc1ccc(O)c(O)c1O` (stereo not drawn), for which the inhibition was 0%.

Consider `CCN1CCN(CCCNC(=O)c2cc3sccc3n2CC)CC1`, for which the inhibition is 0%.

As for `Cc1ccc(S(=O)(=O)N2CCN(C(=O)CSC3CCCC3)CC2)c(C)c1`, the inhibition is 0%.

As to `Cc1ccc(N=Cc2ccc[nH]2)c(O)c1`, the inhibition is 0%.

For `N#CCCn1ccc(NC(=O)c2ccc(Cl)cc2)n1`, the inhibition is 0%.

Regarding `COc1ccc(N(C(=O)c2ccco2)C(C(=O)NC2CCCC2)c2ccc(N(C)C)cc2)cc1OC` (stereo not drawn), the inhibition is 1%.

On to `CC(=O)NC(=O)NC1CSCC1OC(C)=O` (stereo not drawn), for which the inhibition is 4%.

Consider `N#CC1=C(N)Oc2c(ccc3cccnc23)C1c1cccnc1` (stereo not drawn), for which the inhibition is 0%.

On to `CCc1ccc(NC(=O)CSc2nnc(Cc3cccn3C)n2-c2ccc(OC)cc2)cc1`, for which the inhibition was 0%.

`CC1CCc2cc(F)cc3c(O)c(C(=O)NCC4CCCO4)c(=O)n1c23` (stereo not drawn): the inhibition is 2%.

On to `CCCCOCCCNC(=O)COc1ccccc1`, for which the inhibition is 1%.

As to `CCCCN(CC)CCCNC(=O)CS(=O)(=O)Cc1nc(-c2cccc(OC)c2)oc1C`, the inhibition is 0%.

Take `O=c1c(CN2CCN(Cc3ccccc3)CC2)coc2ccc(Cl)cc12`: the inhibition was 0%.

Turning to `Cc1ccc(CN2C(=O)CCC2C(=O)NCC2CCCO2)cc1` (stereo not drawn), the inhibition is 3%.

With `COc1cccc(-n2c(CNc3ccc(F)cc3)nnc2SCC(N)=O)c1`, the inhibition was 0%.

As for `O=C(CSc1nnnn1-c1ccccc1)Nc1nsc(-c2ccc(Cl)cc2)n1`, the inhibition is 0%.

Take `Cc1ccccc1C1CC(c2ccccc2)Nc2ncnn21` (stereo not drawn): the inhibition is 12%.

`COc1ccc2c(c1OC)C(=O)OC2C1c2c(cc3c(c2OC)OCO3)CCN1C` (stereo not drawn): the inhibition is 0%.

Regarding `CSC1=C(C#N)C(C)CC(=O)N1` (stereo not drawn), the inhibition was 0%.

Take `Cn1cnnc1SCC(=O)NCc1cccc(C(F)(F)F)c1`: the inhibition is 0%.

As for `Cc1ccc(N2CCN(S(=O)(=O)N(C)C)CC2)c(C)c1`, the inhibition was 0%.

In the case of `CN(CCc1ccccn1)c1ncnc2[nH]ncc12`, the inhibition is 0%.

Take `COc1ccc(C)cc1NC(=O)CSc1nnnn1Cc1ccccc1`: the inhibition is 2%.

With `COc1ccc(-c2noc(-c3ccccc3C(=O)Nc3cccnc3)n2)cc1OC`, the inhibition is 0%.

`O=C(Nc1ncnc2sc3c(c12)CCC3)c1ccco1`: the inhibition was 0%.

For `COc1cccc(C(=O)OCn2nnc3ccccc3c2=O)c1`, the inhibition was 0%.

Turning to `CCC1(CC)C(=O)N(C)C(=O)NC1=NCc1ccccc1`, the inhibition was 0%.

For the compound `CCCN1CCN(CCCNC(=O)Cn2ncc3c4ccccc4n(C)c3c2=O)CC1`, the inhibition was 3%.

Regarding `COc1ccc(N2C(=O)C3C4C=CC(C4)C3C2=O)nn1` (stereo not drawn), the inhibition was 8%.

As for `O=c1c2c(-c3ccccc3)csc2nc2n1CCC2`, the inhibition was 0%.

For `O=C(Cn1c(=O)[nH]c2ccsc2c1=O)NC1CCCCCC1`, the inhibition is 7%.

As for `CCOc1ccc2[nH]c(=O)c(C(c3nnnn3Cc3ccco3)N3CCC(C)CC3)cc2c1` (stereo not drawn), the inhibition is 0%.

In the case of `c1cc(CNc2ccc3c(c2)OCO3)ccn1`, the inhibition is 0%.

In the case of `N#Cc1c(NC(=O)CSc2nnnn2C2CCCC2)sc2c1CCCC2`, the inhibition was 7%.

`O=C(c1ccco1)N1CCN(C(=O)C2CC(c3ccc(F)cc3)=NO2)CC1` (stereo not drawn): the inhibition was 0%.

`CCOC(=O)C1=C(C)NC(=O)NC1c1ccc(Br)s1` (stereo not drawn): the inhibition is 1%.

For `Cc1cc(=O)n(C)c(=O)n1CCCNc1ccccc1`, the inhibition is 2%.

Regarding `O=C(Nn1cnnc1)c1cc2c(s1)CCCC2`, the inhibition is 0%.

On to `Cc1cc(C(F)(F)F)c2c(C)nn(CCc3nn[nH]n3)c2n1`, for which the inhibition was 0%.

On to `COCCN(C(=O)CCC(=O)Nc1ccccn1)C(C(=O)NC1CCCC1)c1ccc(OC)cc1` (stereo not drawn), for which the inhibition was 0%.

In the case of `CCOC(=O)c1c(C)[nH]c(C(=O)Cn2c(=O)c3c(ncn3CC)n(Cc3ccccc3)c2=O)c1C`, the inhibition was 3%.

Take `Cc1cc(C)n(-c2nc(C)nc3c2cnn3-c2ccccc2)n1`: the inhibition was 0%.

Turning to `O=c1sc(Nc2ccccc2)nc2ccsc12`, the inhibition is 0%.

For `CCOc1nc2ccccc2nc1NS(=O)(=O)c1ccccc1`, the inhibition was 1%.

Regarding `CCC1C(=O)N=C(SCC(=O)Nc2cccc3ccccc23)NC1=O` (stereo not drawn), the inhibition was 0%.

As to `CCCCC(=O)NCCNc1nc2c(c(=O)n(C)c(=O)n2C)n1Cc1ccccc1`, the inhibition is 0%.

With `Cc1cccc(N2C(=O)CC(N3CCN(Cc4ccc(Cl)cc4)CC3)C2=O)c1` (stereo not drawn), the inhibition was 0%.

With `CCn1c(NC(=O)c2cccc(Cn3cc(Cl)cn3)c2)nc2ccccc21`, the inhibition was 0%.

`O=c1oc2ccccc2c(O)c1CN1CCCCC1`: the inhibition was 0%.

Turning to `Nn1c(SCC(=O)NC2CCCCC2)nnc1C1CC1`, the inhibition is 0%.

Take `CC(=O)NCc1ccc(C(=O)CSc2nnc(-c3ccncc3)n2Cc2ccccc2)o1`: the inhibition was 16%.

On to `Cc1nn(C)c(C)c1NC(=O)CSc1nc(Cc2ccccc2)nc2c1cnn2-c1ccccc1`, for which the inhibition was 2%.

For the compound `Cc1cccc(NC(=O)c2cc3ccccc3o2)c1`, the inhibition was 5%.

For `COc1ccccc1Nc1nc2ccccc2[nH]1`, the inhibition was 0%.

As to `O=C(Nc1ccccc1N1CCN(C(=O)c2ccc(Cl)cc2)CC1)c1cc2ccccc2o1`, the inhibition is 3%.

Take `COc1ccc(Cc2nc(-c3ccc(NC(=O)c4cccnc4)cc3)no2)cc1`: the inhibition is 0%.

In the case of `COc1cccc(-c2nc(CS(=O)(=O)CC(=O)NCc3ccc(Cl)cc3)c(C)o2)c1`, the inhibition was 0%.

In the case of `CC(=O)Nc1nc(-c2ccccc2)nc(C)c1C(C)=O`, the inhibition was 1%.

In the case of `CCCn1nc(NS(=O)(=O)c2ccccc2)c2cc3ccccc3nc21`, the inhibition is 1%.

On to `O=C(C(Cc1ccccc1)n1cccc1)N1CCCCCC1` (stereo not drawn), for which the inhibition was 8%.

Consider `O=c1[nH]c(SCc2ccc(F)cc2)nc2c1cnn2-c1ccc(F)cc1`, for which the inhibition was 0%.

In the case of `CCCC1c2ccc(C)n2CCN1C(=O)Nc1ccccc1Cl` (stereo not drawn), the inhibition was 1%.

For the compound `NC(=O)c1oc2ccc(Cl)cc2c1NC(=O)CN1CCOCC1`, the inhibition was 1%.

In the case of `CC(NS(=O)(=O)c1ccccc1)C(c1cccs1)N1CCN(C)CC1` (stereo not drawn), the inhibition was 4%.

For `Cc1ccc(O)c(-c2cc3ccccc3[nH]2)c1`, the inhibition was 0%.

Consider `O=C(c1ccc(Br)o1)N(c1ccc(Br)cc1)C1C=CS(=O)(=O)C1` (stereo not drawn), for which the inhibition was 0%.

With `Cc1ccc2cc(C#N)c(N3CCCC3)nc2c1C`, the inhibition is 4%.
